# Compound activity as filed in PubChem.
# TEAD-YAP inh: TEAD-YAP interaction inhibition. AID 1259422. inhibition, % at 9.12 µM. 1.4% of 640,000 active. HEK-TIYL cells, TEAD-Gal4/YAP UAS-luciferase luminescence; in the data active means inhibition above about 32%;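 further: 0% = median of test compound wells and 100% = reference inhibitor wells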
# GPR151 ag: activates the human receptor GPR151 | Q8TDV0 | PathHunter beta-arrestin GPR151 cells, luminescence | activation, % at 11.2 µM | 1% of 650,000 active | AID 1508602; in the data active means activation above about 4.9%;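 further: 0% = median of compound wells and 100% = cells with positive control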
# Target sequence (Q8TDV0 whole entry, looked up): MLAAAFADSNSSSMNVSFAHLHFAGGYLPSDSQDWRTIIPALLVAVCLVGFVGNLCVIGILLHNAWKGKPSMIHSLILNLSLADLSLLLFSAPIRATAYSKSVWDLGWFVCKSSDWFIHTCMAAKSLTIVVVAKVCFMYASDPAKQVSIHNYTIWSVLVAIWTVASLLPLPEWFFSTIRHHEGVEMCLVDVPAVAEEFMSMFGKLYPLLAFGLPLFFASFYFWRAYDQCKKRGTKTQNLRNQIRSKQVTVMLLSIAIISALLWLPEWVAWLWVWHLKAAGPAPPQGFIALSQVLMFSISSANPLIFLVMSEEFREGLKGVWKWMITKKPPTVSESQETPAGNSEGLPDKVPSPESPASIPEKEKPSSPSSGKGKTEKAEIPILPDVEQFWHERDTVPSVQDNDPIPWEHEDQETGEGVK
# FBW7 act: activators of human E3 ligase FBW7; Q969H0; AlphaScreen FBW7–phospho-cyclin E peptide binding, activator screen; normalized activity (activation), % at 26.1 µM; 0.13% of 650,000 active; in the data active means normalized activity above about 1.9%;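 further: purified mutant Fbw7 with reduced substrate affinity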
# MITF inh: human MITF inhibition, primary screen. 0.91% of 650,000 active. inhibition, % at 2.6 µM. O75030. AlphaScreen MITF homodimerization, bead proximity signal; in the data active means inhibition above about 50%;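 further: 0% = vehicle wells with protein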
# MITF confirm: human MITF inhibition, confirmation | 16% of 4,700 active | shares compounds with MITF inh | inhibition, % at 2.6 µM | AlphaScreen MITF homodimerization, biotin/His-MITF beads;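 active means inhibition above a cutoff derived from the DMSO control wells, cut at about 28% in these data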;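 further: 0% = MITF dimer wells with DMSO only; inhibitors lower the bead chemiluminescence by keeping MITF from dimerizing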
# AlphaScreen intf2: AlphaScreen optical interference, counter-screen. shares compounds with MITF inh. LysRS AlphaScreen counterscreen, signal interference, triplicate. inhibition, % at 2.6 µM. 7.6% of 4,700 active. AID 1259376;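 active means inhibition above a cutoff derived from the DMSO control wells, cut at about 30% in these data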
# Active calls of the source: *; . = not tested or not shown. A selection: hits, their analogues and other compounds. The true share with any hit is near 3.4%.
SMILES,TEAD-YAP inh,GPR151 ag,FBW7 act,MITF inh,MITF confirm,AlphaScreen intf2
C=CCN=C(CC)C1=C(O)CC(C)(C)CC1=O,-3,-1,0,1,.,.
O=C(c1ccccc1F)N1CCN(Cc2ccccc2[N+](=O)[O-])CC1,-3,0,0,62*,7,17
COc1cccc(N2CCN(CC(O)COCC3=CCC4CC3C4(C)C)CC2)c1 (stereo not drawn),6,0,0,73*,2,-1
COC(=O)c1ccc(CN2CCN(CC(=O)c3ccco3)CC2)cc1,1,-2,0,70*,5,19
Ic1ccc(OCCNC2CCCC2)cc1,12,-1,0,59*,-19,-3
COCCCNC(=O)c1cc(S(=O)(=O)N2CCOCC2)ccc1F,-7,-1,0,2,.,.
CCOc1ccc(N2C(=O)CC(N(Cc3ccc4c(c3)OCO4)C(C)=O)C2=O)cc1 (stereo not drawn),-7,0,0,15,.,.
COc1ccccc1N1CCN(C(=O)c2sc3ncnc(N4CCN(c5ccccc5F)CC4)c3c2C)CC1,16,1,0,9,.,.
CCn1c2ccccc2c2cc(/C=N/O)ccc21,12,0,1,14,.,.
Cc1ccc(C(C)C)cc1OCCOCCN1CCNCC1,-8,0,0,71*,12,0
COc1ccc(OC)c(NC2=C(Cl)C(=O)N(Cc3ccccc3)C2=O)c1,9,-2,0,26,.,.
CCOc1ccc(CN2CCN(S(C)(=O)=O)CC2)cc1,5,0,0,66*,-5,-2
COc1ccc([N+](=O)[O-])cc1NC(=O)c1ccc(C(C)(C)C)cc1,9,0,0,16,.,.
Cc1cnc(CNc2cc(-c3ccccn3)nc(-c3ccccn3)n2)nc1,16,1,-1,110*,115*,100*
Fc1ccc(N2CCN(Cc3ccco3)CC2)cc1,6,0,0,52*,15,5
CC(=O)C(Cc1ccccc1)NC(=O)CN1CCN(C/C=C/c2ccccc2)CC1 (stereo not drawn),4,-1,0,62*,14,14
CN(C)CCNCCOc1ccc2ccccc2c1Br,-3,-1,1,59*,2,18
CC1(C)C2CCC1(C)C(NCC(O)COc1ccc(C#N)cc1)C2 (stereo not drawn),5,-1,0,77*,-18,-4
COC(=O)c1ccccc1NC(=O)/C=C/c1ccc(C)cc1,-17,0,0,10,.,.
COc1ccc(/C=C2/SC(=Nc3ccccc3)NC2=O)cc1OC,1,1,0,7,.,.
FC(F)(F)c1ccccc1CN1CCN(C2C3CC4CC(C3)CC2C4)CC1 (stereo not drawn),-2,0,0,76*,15,11
CN(C)CCCOc1ccccc1-c1ccccc1,6,0,0,53*,-11,-4
CC(C)(C)c1cc(Cl)ccc1OCCCN1CCNCC1,-1,0,0,76*,1,4
CCOC(=O)c1cnc(N2CCOCC2)[nH]c1=O,-5,-1,0,5,.,.
O=C(CC(NCc1ccccn1)C(=O)O)Nc1ccccc1Cl (stereo not drawn),-2,0,0,104*,89*,100*
SMILES,TEAD-YAP inh,GPR151 ag,FBW7 act,MITF inh,MITF confirm,AlphaScreen intf2
COc1ccccc1N=C(NN)c1ccc2ccccc2n1,-32,0,0,10,.,.
COc1ccc(-c2cnc3c(NCc4ccc(S(N)(=O)=O)cc4)nccn23)cc1OC,-5,0,0,-7,.,.
COCCOC(=O)c1[nH]c2c(c1C)C(=O)CC(c1ccc(OC)c(OC)c1)C2 (stereo not drawn),27,0,0,8,.,.
O=C(O)C1C2C=CC(C2=C(c2ccccc2)c2ccccc2)C1C(=O)Nc1ccccn1 (stereo not drawn),2,0,0,14,.,.
CCc1ccc(CN2CCN(S(=O)(=O)c3ccccc3)CC2)cc1,1,-1,0,55*,4,4
COc1cccc(OC)c1C(=O)N1CCN(Cc2ccccc2Br)CC1,10,1,0,63*,2,7
COc1ccc(C(=O)Nc2ccc([N+](=O)[O-])cc2OC)cc1,2,3,0,-3,.,.
CCN1CCN(CCCOc2ccc(CCC(C)=O)cc2)CC1,-1,2,0,56*,13,16
COc1ccc(CN2CCN(C3CCCC(C)C3)CC2)c(OC)c1OC (stereo not drawn),-6,2,0,54*,9,13
CCCCC[C@H](O)/C=C/[C@H]1C=CC(=O)[C@@H]1CCCCCCC(=O)NCCCCCNC(=O)CCCCC1SC[C@@H]2NC(=O)N[C@H]12 (stereo partly drawn),.,-2,.,124*,123*,101*
CCOc1ccc(NC(=O)CNC(=O)c2nn(-c3ccc(OC)c(OC)c3)c(=O)c3ccccc23)cc1,6,1,0,-1,.,.
COc1ccc(S(=O)(=O)Nc2ccc(N3CCCCC3=O)cc2)cc1,-8,0,0,3,.,.
CCCS(=O)(=O)N1CCN(Cc2ccc(CC)cc2)CC1,14,1,0,51*,2,8
COc1ccccc1Cn1c(=S)[nH]c2cc(C(=O)N(C)CCc3ccccn3)ccc2c1=O,17,0,0,10,.,.
O=[N+]([O-])c1ccccc1CN1CCN(C2CCN(Cc3ccccc3)CC2)CC1,3,-2,0,88*,2,13
c1ccc(CCCN2CCN(C3CCN(Cc4ccccc4)CC3)CC2)cc1,-8,0,0,-5,.,.
CC(=O)c1ccc(NC(=O)CC(NCc2ccco2)C(=O)O)cc1 (stereo not drawn),3,1,0,3,.,.
Oc1ccc(Nc2nc(-c3ccc(Cl)cc3)cs2)cc1,.,0,.,-2,.,.
CCc1ccc(CN2CCN(S(=O)(=O)c3ccc(C)cc3)CC2)cc1,0,1,1,58*,7,7
Clc1ccc(CN2CCN(C3CC4CCC3C4)CC2)cc1 (stereo not drawn),-9,0,0,79*,16,18
C=CCc1cccc(C)c1OCCCN1CCCC1,8,0,1,57*,16,16
O=C(Cc1ccc([N+](=O)[O-])cc1)Nc1ccc2ccccc2c1,2,1,0,-4,.,.
CCOC(=O)CCC(=O)N1CCC(Cn2cnc3ccccc32)CC1,4,2,0,59*,7,13
O=[N+]([O-])c1cccc(CN2CCN(S(=O)(=O)c3ccc4ccccc4c3)CC2)c1,-2,0,0,62*,14,24
COc1cc(Nc2cccc(C(N)=O)c2)cc(OC)c1OC,0,-1,0,73*,3,4
O=C(c1ccc(-c2cnn(-c3ccc(Cl)cc3)c2)nc1)N1CCOCC1,10,-2,1,58*,9,16
COc1ccc(C(=O)Nc2ncc(Cc3cc(Cl)ccc3Cl)s2)cc1OC,-3,-1,1,68*,-6,1
Cc1ccc(N2C(=O)CC(Sc3ccc(F)cc3)C2=O)cc1 (stereo not drawn),10,0,0,-10,.,.
